Bioassay records deposited in PubChem by National Center for Advancing Translational Sciences (NCATS).
Compounds with a hit are over-represented: about 3.3% of the library has one in this group of screens.
PNC assembly inh: inhibitors of perinucleolar compartment assembly; PC3M PTB-GFP, PNC prevalence imaging, 16 h; hits give low values; activity change (PNC), negative = inhibition, % at 10 µM; hit rate 3.1% among 140,000; AID 2417;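 active means readout at or below -70, meaning at least 70% loss of cells showing the perinucleolar compartment, a nuclear body marking cancer cells; inconclusive means readout between -30 and a set limit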;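 further: plate controls were DMSO wells for no effect and camptothecin positive control wells for full effect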
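Compounds are pinned in duplicate onto adhered PC3M cells stably expressing GFP-tagged PTB and incubated 16 h at 37 C. Cells are then fixed, nuclei stained with Hoechst, and PNC-positive cells counted.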
HTT aggregate: mutant huntingtin aggregation inhibition | PC12 HttQ103-GFP aggregates, Acumen cytometry, 40 h | Potency, µM (top dose mostly 46.1 µM), without a hit: at the top dose activity change, negative = inhibition, usual class: inhibitors | hit rate 1.1% among 220,000 | AID 1688; further: potency means the concentration at half of the fitted maximal effect; on the % scale 0 is the no-effect control and ±100 the full control effect; nearly all actives have a fitted effect of over 60% in size
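Using laser scanning cytometry, GFP-positive aggregates were counted after lysis of PC12 cells induced with 100 nM tebufenozide to express HTT exon 1 Q103–GFP. Compounds were tested in titration.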
NPSR antagonist: blocks cAMP signaling of the human neuropeptide S receptor; Q6W5P4; Potency, µM (series often up to 38.3 µM), without a hit: at the top dose activity change, negative = inhibition, hits mostly inhibitors; CHO-NPSR cells, cAMP TR-FRET, antagonist mode; hit rate 1% among 220,000; further: potency means the concentration at half of the fitted maximal effect; on the % scale 0 is the no-effect control and ±100 the full control effect; nearly all actives have a fitted effect of over 50% in size
HTT cytoprotect: protects HTT-Q103 PC12 cells, measured by ATP | hit rate 0.14% among 230,000 | PC12 HTT-Q103 induced, cytoprotection, ATP luminescence, 40 h | AID 1471 | Potency, µM (series often up to 56.4 µM), without a hit: cytoprotection (ATP increase), hits mostly activators; further: potency means the concentration at half of the fitted maximal effect; % of control where 0% means no effect; nearly all actives have a fitted effect of over 45% in size
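ATP quantification (ATPlite) reports survival of PC12 cells in which tebufenozide, 100 nM final, switches on Htt exon 1 with 103 glutamines linked to GFP; compounds are titrated.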
IMPase cell inh: cell-permeable inhibitors of inositol monophosphatase (IMPase); P97697; inhibition (IP1 accumulation), % at 46.1 µM; CHO-M1 cells, IP1 accumulation, HTRF TR-FRET ratio; 120,000 tested, under 10 active; AID 901; active means well fitted curve in the direction sought with a large enough effect in the signal ratio, not every such curve was filed as active; inconclusive means small, poorly fitted or top-dose-only effect, or a change in a side signal; inactive means no such curve, though single readings can be large or run the other way; the % refers to the signal ratio;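 further: cells stimulated with carbachol in lithium chloride buffer; plate controls were DMSO basal wells for no effect and reference inhibitor wells for full effect; higher means more IMPase inhibition seen as more IP1 and lower FRET ratio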
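Cellular IMPase inhibition is scored as a rise in cytosolic IP1, detected by competitive TR-FRET between d2-labelled IP1 and a europium anti-IP1 antibody. M1-expressing CHO cells were stimulated with carbachol for 30 min at 37C, with lithium (50 mM LiCl) present in the buffer.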
ALOX12 inhib: blocks human 12-lipoxygenase activity; Potency, µM (highest dose often 57.1 µM), for the others: top-dose activity change, negative = inhibition, actives largely listed as inhibitors; hit rate 0.12% among 150,000; P18054; AID 1452; purified 12-hLO, xylenol orange hydroperoxide absorbance; further: potency means the concentration at half of the fitted maximal effect; on the % scale 0 is the no-effect control and ±100 the full control effect; nearly all actives have a fitted effect of over 55% in size
Target sequence (P18054 whole entry, looked up): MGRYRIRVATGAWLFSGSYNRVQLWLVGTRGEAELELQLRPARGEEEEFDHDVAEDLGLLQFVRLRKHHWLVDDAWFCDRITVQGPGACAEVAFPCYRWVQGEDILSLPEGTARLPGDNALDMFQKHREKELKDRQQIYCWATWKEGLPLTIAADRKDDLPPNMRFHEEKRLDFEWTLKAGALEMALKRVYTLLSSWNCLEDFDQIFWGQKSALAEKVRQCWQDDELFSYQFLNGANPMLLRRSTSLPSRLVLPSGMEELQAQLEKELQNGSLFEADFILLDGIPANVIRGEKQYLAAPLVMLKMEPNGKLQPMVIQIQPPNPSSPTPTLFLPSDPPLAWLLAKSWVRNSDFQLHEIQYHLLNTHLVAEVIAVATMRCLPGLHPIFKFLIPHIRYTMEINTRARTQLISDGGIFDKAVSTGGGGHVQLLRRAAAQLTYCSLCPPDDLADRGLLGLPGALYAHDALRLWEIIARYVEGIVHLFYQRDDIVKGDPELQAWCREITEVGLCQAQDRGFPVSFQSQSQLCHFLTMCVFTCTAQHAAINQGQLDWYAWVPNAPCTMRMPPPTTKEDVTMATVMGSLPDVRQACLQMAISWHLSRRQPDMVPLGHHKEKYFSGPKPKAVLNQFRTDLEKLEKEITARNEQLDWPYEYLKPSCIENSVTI
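Hydroperoxide output read as Fe(III)-xylenol orange absorbance, 573-to-405 nm ratio, after 30 min reaction with 40 uM arachidonic acid. Enzyme: 150 nM purified human 12hLO, 15 min compound preincubation; 25 mM Hepes pH 7.0, room temperature.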
* = called active by the depositor; ? = inconclusive; . = no result shown; [ ] = another dose, or the depositor's remark. Unless noted, the call rests on the fitted dose curve; in most records, active means well fitted curve in the direction sought with a large enough effect; inconclusive means small, poorly fitted or top-dose-only effect, or another doubt; inactive means no such curve, though single readings can be large; an effect the other way counts as inactive or inconclusive.

SMILES	PNC assembly inh	HTT aggregate	NPSR antagonist	HTT cytoprotect	IMPase cell inh	ALOX12 inhib
CC1Cc2cc(-c3csc(NC(=O)Cc4cccs4)n3)ccc2N1S(C)(=O)=O (stereo not drawn)	-125*	?	-27%[46.1 µM]	-2%[10 µM]	9	0%
Cc1ccc(-n2nnnc2SCC(=O)Nc2cccc(NC(=O)c3ccco3)c2)cc1C	-18	10µM*	?	-29%[10 µM]	-7	-4%
O=C(N1CCOCC1)n1cnc2ccccc21	-100*	?	2%[46.1 µM]	-11%[10 µM]	-5	6%
Nc1cnc(Nc2ccc(Br)cc2)nc1N	.	0%[9.22 µM]	29%	-8%[10 µM]	.	.
N#C/C(=C(/O)COc1ccccc1)c1nc2ccccc2s1	.	?	-18%	.	.	.
CCOC(=O)C1=C(c2ccccc2)N2CCS(=O)(=O)N=C2S1	-83*	-6%	-10%[46.1 µM]	7%[10 µM]	-3	-1%
CC1CCC(C(=O)O)NC1c1ccc(-c2ccco2)cc1 (stereo not drawn)	.	.	.	-5%[10 µM]	.	.
CCOC(=O)C1=C(C)N=C2SC(C)C(=O)N2C1c1cccc(F)c1 (stereo not drawn)	37	5%	-19%[46.1 µM]	25µM*	0	0%
COCCn1c(=O)c(-c2cc(F)cc(F)c2)nc2cnc(OC)nc21	.	.	.	-49%	.	-2%
CCn1c(COc2ccccc2)nnc1SCC(=O)C(C)(C)C	-97*	-19%	-26%[46.1 µM]	-11%[0.074 µM]	1	-2%
Cc1ccccc1OCCCCn1cnc2ccccc21	-25	7.1µM*	-4%[46.1 µM]	-12%	8	-2%
Cn1nnnc1SCC(=O)C(C)(C)C	.	-1%	22%	-10%	.	.
Cc1ccc(NC(=O)c2ccccc2NC(=O)CCC(=O)O)cc1	?	10%	19%	-10%[10 µM]	.	3%
CN1CCN(CN2C(=O)C3C4C=CC(C3C2=O)C2C3C(=O)N(CN5CCN(C)CC5)C(=O)C3C42)CC1 (stereo not drawn)	.	.	.	-8%[10 µM]	.	0%[11.4 µM]
COc1ccc(N2C(=O)C(CN3CCN(C)CC3)C2c2ccccc2)cc1 (stereo not drawn)	.	-2%[9.22 µM]	0%	-42%	.	.
COc1ccc(N2CCN(C(=O)c3ccc(NS(=O)(=O)c4cccc(F)c4)cc3)CC2)cc1	-28	?	-29%[46.1 µM]	-3%[0.074 µM]	-2	-3%
Cn1c(=O)[nH]c(=O)c2c1nc(NCCO)n2CC(O)COc1ccccc1 (stereo not drawn)	.	.	.	.	-3	.
CN1/C(=C\C(=O)Nc2ccc(F)cc2)C(C)(C)c2ccccc21	-14	6.3µM*	-25%[46.1 µM]	-25%[10 µM]	3	3%
COc1ccc(-c2c([C@H]3[C@H]4C=CC[C@@H](C)[C@@H]4C(=O)N3Cc3ccccc3)ccc3ccccc23)cc1OC	.	20%[9.22 µM]	6.3µM*	6%[10 µM]	.	.
CC(C)C(=O)NCCc1c[nH]c2ccccc12	-124*	22%	16%	.	.	2%
COC(=O)c1cc(NC(=O)CN(c2ccccc2)S(=O)(=O)N(C)C)ccc1Cl	.	.	.	.	3	.
COC(=O)C/C=C\[C@@H](C)[C@@H](/C=N\O[C@@H]1O[C@H](COC(C)=O)[C@@H](OC(C)=O)[C@H](OC(C)=O)[C@H]1OC(C)=O)NS(=O)(=O)c1ccc(C)cc1	.	.	.	18%[10 µM]	.	.
O=C(CNC(=O)c1ccco1)OC(C(=O)c1ccccc1)c1ccccc1 (stereo not drawn)	-1	-12%	-10%[46.1 µM]	-13%[10 µM]	11	0%
COc1ccc(N2CCN(c3ccc(NC(=O)c4ccc5c(c4)OCO5)cc3C#N)CC2)cc1	19	-11%	5µM*	3%	1	-1%
Cc1cccc(OCC(=O)NCc2cc(C)nc3ccccc23)c1	.	-15%	8%	-19%	.	.
O=S(=O)(CCn1cccc1)CCn1cccc1	-100*	19%	-12%[46.1 µM]	10%[10 µM]	-1	-3%
COc1ccccc1Nc1ccc([N+](=O)[O-])cc1N	9	10%	-19%	28%[10 µM]	.	-7%
COc1ccc(N2C(=O)CC(N3CCN(c4ccccc4F)CC3)C2=O)cc1 (stereo not drawn)	-97*	2%	-8%[46.1 µM]	-2%	-2	-3%
CCc1ccc(CNc2ccc(N3CCN(C(C)=O)CC3)cc2)cc1	?	?	-23%[46.1 µM]	-12%[0.074 µM]	12	?
Cc1ccc(C=Nc2ccccc2C(N)=O)o1	-93*	0%	11%	-59%[10 µM]	.	2%
